Hits are enriched below; roughly 13% of the tested compounds scored in any of these assays.
USP10 inh – blocks human USP10 ubiquitin-rhodamine cleavage | Q14694 | actives 1.1% (n = 47,000) | inhibition, % at 20 µM | purified USP10, Ub-rhodamine fluorescence, 60 min
USP8 block – blocks human USP8 ubiquitin-rhodamine cleavage; actives 4.2% (n = 47,000); P40818; inhibition, % at 20 µM; purified USP8, Ub-rhodamine cleavage fluorescence, 30 min; AID 1645853
USP28 inh – inhibitors of human USP28 deubiquitinase | actives 3% (n = 47,000) | inhibition, % at 25 µM | purified USP28, Ub-rhodamine cleavage fluorescence, 30 min | Q96RU2
USP30 inh – blocks human USP30 ubiquitin-rhodamine cleavage. Q70CQ3. purified USP30, Ub-rhodamine cleavage fluorescence. inhibition, % at 25 µM. actives 5.3% (n = 47,000). AID 1645860
Target sequence (Q70CQ3 whole entry, looked up): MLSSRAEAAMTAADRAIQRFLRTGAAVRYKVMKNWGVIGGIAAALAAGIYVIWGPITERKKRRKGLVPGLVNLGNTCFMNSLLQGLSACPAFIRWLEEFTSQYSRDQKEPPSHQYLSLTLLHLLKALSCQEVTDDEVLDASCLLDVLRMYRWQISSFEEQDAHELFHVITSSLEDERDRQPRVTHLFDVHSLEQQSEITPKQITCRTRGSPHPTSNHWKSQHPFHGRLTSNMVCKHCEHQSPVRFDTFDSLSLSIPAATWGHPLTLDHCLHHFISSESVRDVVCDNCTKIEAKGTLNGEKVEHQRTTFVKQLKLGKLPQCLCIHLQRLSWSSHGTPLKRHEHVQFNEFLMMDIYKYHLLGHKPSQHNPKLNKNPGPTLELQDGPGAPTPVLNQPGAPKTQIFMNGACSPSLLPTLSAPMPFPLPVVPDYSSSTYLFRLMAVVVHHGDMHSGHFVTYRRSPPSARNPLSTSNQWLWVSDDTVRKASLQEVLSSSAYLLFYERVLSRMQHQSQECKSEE
USP17 inh – human USP17-like deubiquitinase inhibition; purified USP17, Ub-rhodamine cleavage fluorescence, 3 h; inhibition, % at 50 µM; A8MUK1; actives 6.5% (n = 47,000); AID 1645855
Numbers without * were called inactive. Rule as the data show it: active = inhibition above about 30%; inactive = the rest.

Cc1cc(C)n2cc(-c3sccc3Cl)c(C#N)c2n1 was read as USP10 inh -0.8, USP8 block -169.6, USP28 inh 1.7, USP30 inh -75.3 and USP17 inh 32.9*.
Screening Cc1ccc(-c2cc(C(F)F)n3ncc(C(=O)Nc4ccc5c(c4)OCO5)c3n2)cc1 returned USP10 inh -0.5, USP8 block 47.2*, USP28 inh 10.3, USP30 inh 11.1 and USP17 inh 22.3.
O=C(CCCn1c(SCC(=O)Nc2cccc(C(F)(F)F)c2)nc2ccccc2c1=O)NCCc1ccccc1 was read as USP10 inh 13.0, USP8 block -13.2, USP28 inh 14.0, USP30 inh 35.4* and USP17 inh 23.6.
For COc1ccc(C(=O)CSc2nc3ccccc3c(=O)n2-c2ccc(F)cc2)c(OC)c1 the results were USP10 inh 15.2, USP8 block -2.1, USP28 inh -9.5, USP30 inh -49.2 and USP17 inh -11.4.
Screening COc1ccc(Cl)cc1NC(=O)COC(=O)c1cc2ccccc2oc1=O returned USP10 inh 11.0, USP8 block 70.4*, USP28 inh -2.5, USP30 inh -1.4 and USP17 inh 3.8.
`C1CNCC(CCc2nc(N3CCCC3)nc3c2CNCC3)C1` (stereo not drawn) gave USP10 inh -2.9, USP8 block -46.5, USP28 inh 31.0*, USP30 inh 25.1 and USP17 inh -8.4.
Screening O=C(Nc1ccccc1F)NC1CCN(c2ccc(F)cc2)C1=O (stereo not drawn) returned USP10 inh 7.0, USP8 block 25.6, USP28 inh 26.3, USP30 inh 79.8* and USP17 inh 51.4*.
CN(C(=O)Cn1c(=O)n(CCC(=O)NCc2ccc3c(c2)OCO3)c(=O)c2ccccc21)C1CCCCC1 was read as USP10 inh -0.6, USP8 block 15.7, USP28 inh 11.6, USP30 inh 30.3* and USP17 inh 0.0.
Screening Cc1cccc(C(=O)OCC(=O)NCCc2ccccc2)c1O returned USP10 inh 3.7, USP8 block 14.7, USP28 inh 8.3, USP30 inh 14.0 and USP17 inh 12.9.
`Cc1nc(-c2cccc(NC(=O)c3ccc4c(c3)OCO4)c2)no1` gave USP10 inh -6.8, USP8 block -21.2, USP28 inh -39.5, USP30 inh -231.0 and USP17 inh -48.0.
`Cn1c(C(=O)O)c(CNC2CC2)c2ccccc21` gave USP10 inh 0.0, USP8 block -9.1, USP28 inh -6.7, USP30 inh -2.7 and USP17 inh -2.2.
For CC(=O)Oc1cn(C(C)c2ccccc2)c2nc(C)n3c4ccccc4nc3c12 (stereo not drawn) the results were USP10 inh -11.0, USP8 block -24.1, USP28 inh -42.8, USP30 inh -168.9 and USP17 inh -44.6.
O=c1[nH]c(-c2ccccn2)nc2c1CCN(Cc1cnn(-c3ccccc3)c1)C2 was read as USP10 inh -2.0, USP8 block -258.5, USP28 inh -11.5, USP30 inh 19.5 and USP17 inh 55.3*.
O=C(CSc1nc2ccccc2[nH]1)NCc1ccccc1F was read as USP10 inh 4.0, USP8 block 5.9, USP28 inh 3.4, USP30 inh 0.7 and USP17 inh 1.2.
`CSc1ccc(CNC(=O)c2nnn3cc(C)[nH]c(=O)c23)cc1` gave USP10 inh 0.6, USP8 block 0.5, USP28 inh -12.7, USP30 inh -13.4 and USP17 inh -15.2.
`Cc1cccc(C(=O)Nc2noc3nc(C)ccc23)c1` gave USP10 inh 2.8, USP8 block 2.9 and USP17 inh 35.8*.
For CCOC(=O)c1c2ccc(OCC(=O)NCc3ccco3)cc2n2ccccc12 the results were USP10 inh -6.0, USP8 block 63.1*, USP28 inh -29.4, USP30 inh -184.7 and USP17 inh 20.3.
Screening Cc1cc(O)cc2cc3c(c(O)c12)C(=O)CCC3O (stereo not drawn) returned USP10 inh -4.9, USP8 block -140.2, USP28 inh -3.5, USP30 inh -89.1 and USP17 inh 50.8*.
CCc1ccc(NC(=O)CCNc2cc(C)nc3nc(-c4cccnc4)nn23)cc1 was read as USP10 inh -2.5, USP8 block -2.1, USP28 inh -41.8, USP30 inh -46.8 and USP17 inh 34.4*.
`Cc1ccc(S(=O)(=O)c2cnc3ccccc3c2NCc2ccccc2)cc1` gave USP10 inh 2.6, USP8 block 4.0, USP28 inh -3.3, USP30 inh 5.5 and USP17 inh 0.9.
`O=C(O)c1c(Oc2ccc(Cl)cc2)c(-c2ccccc2)nc2ccccc12` gave USP10 inh 5.6, USP8 block 10.1, USP28 inh 4.0, USP30 inh 13.9 and USP17 inh 15.6.
`COc1ccc(S(=O)(=O)c2nnn(-c3cccc(OC)c3)c2C)cc1` gave USP10 inh 1.5, USP8 block 4.9, USP28 inh 0.1, USP30 inh -12.9 and USP17 inh -11.4.
Screening COC(=O)c1ccc([C@@H]2OC(C)(C)C3CC2[C@](C)(O)[C@@H](O)C3)cc1 (stereo partly drawn) returned USP10 inh 2.7, USP8 block -6.4, USP28 inh -15.7, USP30 inh -12.9 and USP17 inh -15.9.
CC(=O)N1C[C@H](c2ccccc2)[C@H]2CN(C(=O)c3ccc(=O)[nH]c3)CC[C@H]21 was read as USP10 inh 2.5, USP8 block 8.1, USP28 inh 14.7, USP30 inh 30.3* and USP17 inh 7.3.
CCC(CC)C(=O)N1CCN(c2ccc(NCc3ccccc3)nn2)CC1 was read as USP10 inh 1.2, USP8 block 3.9, USP28 inh -6.8, USP30 inh -2.6 and USP17 inh -35.7.
For N#Cc1c2c(c(-c3ccccc3)n3c1nc1ccccc13)CCC2 the results were USP10 inh -4.5, USP8 block -6.6, USP28 inh -0.4, USP30 inh -38.4 and USP17 inh 43.1*.
Screening O=C(NCc1ccccn1)C1CCN(c2cc(N3CCCCC3)ncn2)CC1 returned USP10 inh -3.7, USP8 block -70.5, USP28 inh -12.0, USP30 inh -18.5 and USP17 inh -26.7.
Screening O=C(NC1CCCC1)c1ccc(-c2ccc(S(=O)(=O)NCc3ccccc3)cc2)cc1 returned USP10 inh 22.3, USP8 block 45.0*, USP28 inh 23.3, USP30 inh 41.0* and USP17 inh 19.3.
Screening O=C(CCn1c(=O)c2ccccc2n(Cc2cccc([N+](=O)[O-])c2)c1=O)N1CC=C(c2ccccc2)CC1 returned USP10 inh 15.5, USP8 block -1.1, USP28 inh 17.7, USP30 inh 39.5* and USP17 inh 7.8.
For Cc1ccc(N(C(=O)CCCC(=O)Nc2ccccn2)C(C(=O)NC2CCCC2)c2ccc(F)cc2)c(C)c1 (stereo not drawn) the results were USP10 inh -2.8, USP8 block 0.2, USP28 inh 0.8, USP30 inh 9.2 and USP17 inh 15.8.
`CC(=O)Nc1cccc(C(=O)Nc2ccc(CN3CCOCC3)cc2)c1` gave USP10 inh 0.7, USP8 block 11.2, USP28 inh 5.4, USP30 inh 10.1 and USP17 inh 4.2.

Screening results (PubChem BioAssay)
